Results on 6 molecules are retold here after PubChem BioAssay (NCI).

Structures are written as SMILES. Where “and” joins values, the source holds several entries; their conditions need not be identical. Identical values can stand only once. Compounds without any hit were thinned out: in the full panel of roughly 83,000, 20% have a hit.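 Interpretation: 100, growth as untreated; towards 0, rising growth inhibition; 0, no net growth; 0 to -100, cell death. Compounds scoring below 10 were considered active.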 Calls of active or inactive are those of the source.

Test systems include NCI-H23 lung; NCI-H226 lung; NCI-H322M lung; HOP-62 NSCLC; HOP-92 NSCLC; NCI-H522 lung; A549/ATCC NSCLC; 786-0 renal; COLO 205 colon; DU-145 prostate; K-562 leukemia; MALME-3M melanoma; MDA-MB-231 breast; RXF 393 renal; SF-268 CNS; SF-295 CNS; SF-539 CNS; UACC-257 melanoma; M14 melanoma; NCI-H460 lung.
Holding throughout (experiment): NCI-60 one-dose screen, 48 h (100 = growth as untreated, 0 = no growth, -100 = all killed)
Holding throughout (details): 10 µM unless noted

Consider `CCOC(=O)c1ccncc1`, for which the growth in the assay with NCI-H23 lung was 109% (inactive); with NCI-H226 lung, 91.3% (inactive); in the assay on NCI-H322M lung it was 106% (inactive); with HOP-62 NSCLC it was 98.5% (inactive); in the assay on HOP-92 NSCLC, 108% (inactive); in the assay on NCI-H522 lung it was 98.3% (inactive). Further, the growth is 104% (inactive) in the assay with A549/ATCC NSCLC; 106% (inactive) in the assay with 786-0 renal; 103% (inactive) in the assay with COLO 205 colon; 104% (inactive) in the assay on DU-145 prostate; 99.3% (inactive) in the assay with K-562 leukemia; 113% (inactive) in the assay on MALME-3M melanoma. Also, the growth in the assay on MDA-MB-231 breast was 110% (inactive); with RXF 393 renal, 107% (inactive); in the assay on SF-268 CNS it was 101% (inactive); in the assay with SF-295 CNS it was 96.2% (inactive); with SF-539 CNS, 108% (inactive); in the assay on UACC-257 melanoma, 116% (inactive). For the same molecule, in the assay on M14 melanoma, the growth was 102% (inactive).

Regarding `N=C(N=C(N)N)N1CCOCC1`, the growth in the assay on NCI-H23 lung is 103% (inactive) and 90.8% (inactive); with NCI-H226 lung it was 99.3% (inactive) and 98.3% (inactive); in the assay with NCI-H322M lung, 95.4% (inactive) and 112% (inactive); in the assay on HOP-62 NSCLC, 94.7% (inactive) and 106% (inactive); in the assay on NCI-H460 lung, 99.8% (inactive) and 102% (inactive); in the assay on NCI-H522 lung it was 94.7% (inactive) and 107% (inactive). In addition, the growth in the assay on A549/ATCC NSCLC was 103% (inactive) and 94.2% (inactive); with 786-0 renal, 104% (inactive) and 95.6% (inactive); in the assay on COLO 205 colon, 104% (inactive) and 107% (inactive); in the assay with DU-145 prostate it was 102% (inactive) and 106% (inactive); in the assay with K-562 leukemia it was 106% (inactive) and 112% (inactive); in the assay on MALME-3M melanoma, 90.6% (inactive) and 108% (inactive). Besides, the growth in the assay on MDA-MB-231 breast is 104% (inactive) and 99.2% (inactive); in the assay on RXF 393 renal, 111% (inactive); in the assay with SF-268 CNS it was 104% (inactive) and 102% (inactive); in the assay on SF-295 CNS, 110% (inactive) and 96.9% (inactive); with SF-539 CNS, 105% (inactive) and 95.9% (inactive); in the assay with UACC-257 melanoma, 107% (inactive) and 104% (inactive). The growth with M14 melanoma was 91.1% (inactive) and 97.2% (inactive).

Regarding `COc1ccccc1OCC(O)CO` (stereo unspecified), the growth in the assay with NCI-H23 lung was 106% (inactive) and 103% (inactive); in the assay on NCI-H226 lung, 102% (inactive) and 94.6% (inactive); in the assay with NCI-H322M lung it was 75.7% (inactive) and 115% (inactive); in the assay with HOP-62 NSCLC it was 96.8% (inactive) and 121% (inactive); in the assay with NCI-H460 lung it was 105% (inactive) and 113% (inactive); with HOP-92 NSCLC it was 90% (inactive). Moreover, the growth is 98.6% (inactive) and 106% (inactive) with NCI-H522 lung; 96.6% (inactive) in the assay with A549/ATCC NSCLC; 97.6% (inactive) and 102% (inactive) with 786-0 renal; 116% (inactive) in the assay with COLO 205 colon; 115% (inactive) and 123% (inactive) in the assay with DU-145 prostate; 118% (inactive) and 87.4% (inactive) in the assay on K-562 leukemia. Further, the growth in the assay with MALME-3M melanoma was 110% (inactive) and 105% (inactive); with MDA-MB-231 breast, 114% (inactive) and 111% (inactive); with RXF 393 renal, 110% (inactive) and 111% (inactive); with SF-268 CNS, 100% (inactive) and 114% (inactive); in the assay with SF-295 CNS, 3.64% (active) and 96.5% (inactive); in the assay with SF-539 CNS, 92.3% (inactive) and 121% (inactive). Besides, the growth was 102% (inactive) and 105% (inactive) in the assay on UACC-257 melanoma; 104% (inactive) and 106% (inactive) in the assay on M14 melanoma.

As to `CCc1ccccc1-n1[nH]c(C)c(C=N)c1=O`, the growth in the assay on NCI-H23 lung was 102% (inactive); in the assay with NCI-H226 lung, 89% (inactive); in the assay with NCI-H322M lung, 106% (inactive); in the assay on HOP-62 NSCLC, 135% (inactive); in the assay on HOP-92 NSCLC it was 98.6% (inactive); in the assay on NCI-H522 lung, 102% (inactive). Besides, the growth was 126% (inactive) in the assay on A549/ATCC NSCLC; 112% (inactive) in the assay with 786-0 renal; 120% (inactive) with COLO 205 colon; 118% (inactive) with DU-145 prostate; 96.5% (inactive) in the assay on K-562 leukemia; 94.4% (inactive) in the assay with MALME-3M melanoma. In addition, the growth in the assay with MDA-MB-231 breast was 106% (inactive); with RXF 393 renal it was 103% (inactive); with SF-268 CNS, 114% (inactive); in the assay on SF-295 CNS, 99.3% (inactive); with SF-539 CNS, 100% (inactive); with UACC-257 melanoma it was 116% (inactive). Further, the growth in the assay on M14 melanoma is 109% (inactive).

Consider `O=C(O)C1CSCN1` (stereo unspecified), for which the growth in the assay with NCI-H23 lung is 113% (inactive) and 101% (inactive); with NCI-H226 lung it was 113% (inactive) and 98.5% (inactive); in the assay on NCI-H322M lung, 93.9% (inactive) and 74.4% (inactive); in the assay on HOP-62 NSCLC it was 99.8% (inactive) and 96.2% (inactive); in the assay with NCI-H460 lung, 125% (inactive) and 103% (inactive); in the assay with NCI-H522 lung, 99.7% (inactive) and 96.1% (inactive). For the same molecule, the growth is 97.7% (inactive) and 111% (inactive) with A549/ATCC NSCLC; 90.2% (inactive) and 101% (inactive) in the assay on 786-0 renal; 103% (inactive) and 104% (inactive) with COLO 205 colon; 116% (inactive) and 127% (inactive) with DU-145 prostate; 93.5% (inactive) and 95.2% (inactive) with K-562 leukemia; 94.1% (inactive) in the assay on MALME-3M melanoma. The growth in the assay on MDA-MB-231 breast is 107% (inactive) and 112% (inactive); in the assay on RXF 393 renal, 123% (inactive); with SF-268 CNS, 117% (inactive) and 104% (inactive); with SF-295 CNS, 104% (inactive) and 108% (inactive); with SF-539 CNS, 121% (inactive) and 93.4% (inactive); in the assay with UACC-257 melanoma, 106% (inactive) and 91.6% (inactive). In addition, the growth with M14 melanoma is 108% (inactive) and 99.8% (inactive).

In the case of `CC(=O)Nc1cscc1NC(C)=O`, the growth in the assay on NCI-H23 lung is 103% (inactive); in the assay on NCI-H226 lung, 96.8% (inactive); in the assay on NCI-H322M lung it was 80.1% (inactive); in the assay with HOP-62 NSCLC, 98.2% (inactive); in the assay on NCI-H460 lung, 101% (inactive); in the assay with HOP-92 NSCLC it was 112% (inactive). For the same molecule, the growth in the assay on NCI-H522 lung is 91.3% (inactive); in the assay on A549/ATCC NSCLC it was 104% (inactive); in the assay on 786-0 renal, 101% (inactive); in the assay with COLO 205 colon, 100% (inactive); in the assay with DU-145 prostate it was 98.4% (inactive); in the assay on K-562 leukemia, 125% (inactive). The growth with MALME-3M melanoma was 88.4% (inactive); with MDA-MB-231 breast, 101% (inactive); in the assay with RXF 393 renal, 107% (inactive); in the assay with SF-268 CNS, 96.2% (inactive); with SF-295 CNS, 87.3% (inactive); in the assay with SF-539 CNS, 90.7% (inactive). Also, the growth with UACC-257 melanoma and with M14 melanoma was 104% (inactive) each time.
